Reference: PubChem BioAssay (NCI)
The panel holds about 83,000 compounds, 20% with a hit somewhere; the sample as a whole holds those more often.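 Negative percent growth values reflect cell death: -40 means 40% of the cells present at the start died, and -100 means all died.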 The source made the active and inactive calls. The calls were made as follows: active = growth percent below 10; inactive = the rest.

What follows are compounds tested on NCI-H226 lung (assay: NCI-60 one-dose screen, 48 h (100 = growth as untreated, 0 = no growth, -100 = all killed)). Settings: 10 µM unless noted.

SMILES | growth
C[C@]12CC[C@@H]3c4cc(O)c(O)cc4CC[C@H]3[C@@H]1CC[C@@H]2O | 97.8% (inactive)
CCCOC(=O)C1(O)CCCC1 | 92.9% (inactive)
COC1=CC(c2ccc[nH]2)=N/C1=C\c1[nH]c(C)c(C(=O)CCCCC(=O)NCc2ccccc2)c1C | 28.6% (inactive)
O=C(NNC(=S)Nc1ccccc1)c1ccccn1 | 43.4% (inactive)
COc1cc(NC(=O)CCl)ccc(=O)c1 | 122% (inactive)
COc1ccc(S(=O)(=O)N2CCN(c3cc4c(cc3F)c(=O)c(C(=O)O)cn4C3CC3)CC2)c(OC)c1 | 89% (inactive)
COc1ccc(Cn2cc(COc3cc(/C=C/C(=O)c4cc(OC)c(OC)c(OC)c4)ccc3OC)nn2)cc1 | 89.4% (inactive)
COc1cc(C(=O)OCCCCCCCCCCC[P+](c2ccccc2)(c2ccccc2)c2ccccc2)ccc1O | 27.9% (inactive)
CC(C(=O)n1cc(-c2ccccc2)c(-c2ccccc2)c1)c1ccccc1 (stereo not given) | 104% (inactive)
C=CCOc1cccc(/C=C/C(=O)c2sc(Nc3cccnc3)nc2C)c1 | 86.1% (inactive)
O=C(CCCn1c(=O)c2sc3ccccc3c2n2nnc(-c3ccccc3)c12)NCCc1cnc[nH]1 | 105% (inactive)
CCC1CCc2nc3sc(C(=O)Nc4cccc(C)c4)c(N)c3cc2C1 (stereo not given) | 96% (inactive)
Cc1cccc(NC(=O)c2sc3nc4c(cc3c2N)CCCC4)c1 | 64.8% (inactive)
COc1ccc(-c2cn[nH]c2-c2cc(OC)c3c(c2)OCCO3)cc1 | 57.1% (inactive)
CC(C)C[C@H](NC(=O)Cn1ccc(NCc2ccccc2)cc1=O)B(O)O | -75% (active)
